The results in this text go back to PubChem BioAssay (NCATS).

Results filed as inconclusive are left out. Where a call stands in place of a potency, no number is given. A number with no mark means an inactive call. The source made the active and inactive calls. Calls come from the whole dose curve; as a rule, active = well fitted curve in the direction sought with a large enough effect; inconclusive = small, poorly fitted or top-dose-only effect, or another doubt; inactive = no such curve, though single readings can be large; an effect the other way counts as inactive or inconclusive.
Note: nearly all actives have a fitted effect of over 70% in size.
Potency is the fitted concentration of half-maximal effect.

The first test in a line: Primary qHTS for inhibitors of nuclear receptor binding SET domain protein 2 (NSD2) in an isogenic RCH-ACV NSD2 p.E1099K mutant (9B) (AID 1645876). Conditions: RCH-ACV NSD2 E1099K (9B) viability, CellTiter-Glo, 72 h; series mostly up to 44.9 µM. In general terms: Quantitative high-throughput screening tests each substance at several concentrations.
For the compound `CC(=O)OC1C[C@]2(C)C(O)CC(C)=C[C@H](OC(=O)c3ccc(O)cc3)C2[C@]1(O)C(C)C` (stereo partly drawn), the Potency entry is “inactive”.
Still for that read-out and setting: for `C=CC1(C)C=C2C(=O)OC(=O)C3=C(CCCC3(C)C)C2(O)CC1` (stereo not drawn) the value was “inactive”; for `O=C(/C=C\c1ccc(O)cc1)N[C@@H](Cc1ccc(O)cc1)C(=O)O`, “inactive”.
The same measure, in the same setting: to `NC1(C(=O)NC(CCO)c2ccc(Cl)cc2)CCN(c2ncnc3[nH]ccc23)CC1` (stereo not drawn) belongs 728 nM (active).
Consider `CC(=O)OC1C(=O)C2(C)C(O)CC3OCC3(OC(C)=O)C2C(OC(=O)c2ccccc2)C2(O)CC(OC(=O)C(O)C(NC(=O)c3ccccc3)c3ccccc3)C(C)=C1C2(C)C` (stereo not drawn), for which the Potency was 5.2 nM (active).
As for `O=C1C=CC2OC(c3ccccc3)C(O)C2O1` (stereo not drawn), the Potency was 5780 nM (active).
Turning to `C[C@H]1CC(=O)Nc2cccc(-c3cnn(C(C)(C)C)c3)c2N1`, the Potency entry was “inactive”.
The same measure, in the same setting: for `CC(C)O[C@@H]1O[C@H](CO)[C@@H](O)[C@H](O)[C@H]1O` the value was “inactive”; for `CC1C(=O)OCC2=CCN3CCC(OC(=O)C(C)(O)C1(C)O)C23` (stereo not drawn), “inactive”.
`Cc1cc(O)cc(O[C@@H]2O[C@H](CO)[C@@H](O)[C@H](O)[C@H]2O)c1`: the Potency entry was “inactive”.
`C=C1C[C@@]23CCC4[C@@](C)(CCC[C@@]4(C)C(=O)OC)C2CC[C@@H]1C3` (stereo partly drawn): the Potency result is “inactive”.
As to `CC(C)(C)Nc1nc(Nc2ccc(C(N)=O)cc2)cc(N)c1C#N`, the Potency was 3650 nM (active).
Consider `N#Cc1c(Oc2ccc(F)c(NC(=O)Cc3cccc(C(F)(F)F)c3)c2)ccc2nc(NC(=O)C3CC3)sc12`, for which the Potency is 578 nM (active).
Turning to `CC(C)=CCC[C@](C)(O[C@@H]1O[C@H](CO)[C@@H](O)[C@H](O)[C@H]1O)[C@H]1CC[C@]2(C)[C@@H]1[C@H](O)CC1[C@@]3(C)CC[C@H](O)C(C)(C)C3[C@@H](O[C@@H]3O[C@H](CO)[C@@H](O)[C@H](O)[C@H]3O)C[C@]12C` (stereo partly drawn), the Potency entry was “inactive”.
Turning to `C[C@@H]1CC[C@]2(C(=O)O[C@@H]3O[C@H](CO)[C@@H](O)[C@H](O)[C@H]3O)CC[C@]3(C)C(=CCC4[C@@]5(C)C[C@@H](O)[C@H](O)[C@](C)(C(=O)O)C5CC[C@]43C)[C@@H]2[C@]1(C)O` (stereo partly drawn), the Potency result is “inactive”.
For the compound `C[C@H](NC(=O)CCc1nc2ccccc2c(=O)[nH]1)c1ccccc1`, the Potency entry was “inactive”.
Consider `C=C1CC2C(C)(CCC(=O)O)C(C(C)(C)O)CCC2(C)C2C(=O)OC(C)(C(=O)OC)C(=O)C12C` (stereo not drawn), for which the Potency entry was “inactive”.
In the case of `C=C1CCCC2(C)CC3(OC)OC(=O)C(C)=C3CC12` (stereo not drawn), the Potency result was “inactive”.
`CC1CC(O)C2(OC1=O)OC1C(O)C3C4CCC5CC(OC6OC(CO)C(O)C(O)C6OC6OC(C)C(O)C(O)C6O)CCC5(C)C4CCC3(C)C1C2C` (stereo not drawn): the Potency entry is “inactive”.

A short description of the next test: Primary qHTS for inhibitors of nuclear receptor binding SET domain protein 2 (NSD2) in an RCH-ACV wild type WT cells (2C) (AID 1645877). Conditions: RCH-ACV (leukaemia line) NSD2 WT (2C) viability, CellTiter-Glo, 72 h; series mostly up to 44.9 µM.
For `C=C[C@H]1C(O[C@@H]2O[C@H](CO)[C@@H](O)[C@H](O)[C@H]2O)OC=C2C(=O)N3CCc4c([nH]c5ccccc45)C3CC21` (stereo partly drawn), the Potency result was “inactive”.
On to `COC(=O)c1cc(OC)cc(OC)c1C(=O)c1c(OC)cc2c(c1O)C1CCCC(C)(O2)O1` (stereo not drawn), for which the Potency result was “inactive”.
On the same count and under the same terms, to `COc1cc2occc2c(O[C@@H]2O[C@H](CO)[C@@H](O)[C@H](O)[C@H]2O)c1CCC(=O)O` belongs “inactive”; to `COC(=O)C1(C)c2[nH]c3ccccc3c2CCN1C(=O)CCl` (stereo not drawn), 2580 nM (active).
`CC1(C)CC[C@]2(C(=O)O[C@@H]3O[C@H](CO)[C@@H](O)[C@H](O)[C@H]3O)CC[C@]3(C)C(=CCC4[C@@]5(C)CC[C@H](O[C@@H]6O[C@H](C(=O)O)[C@@H](O)[C@H](O[C@@H]7O[C@H](CO)[C@H](O)[C@H](O)[C@H]7O)[C@H]6O)C(C)(C)C5CC[C@]43C)C2C1` (stereo partly drawn): the activity change, negative = cell killing is -15.1% [at 9.23 µM].
On the same count and under the same terms, to `CC1OC(O[C@H]2CC[C@@]3(C)C(CC[C@]4(C)C3CC=C3C5CC(C)(C)CC[C@]5(C(=O)OC5OC(CO)C(OC6OC(COC7OCC(O)C(O)C7O)C(O)C(O)C6O)C(O)C5O)CC[C@]34C)C2(C)C)C(O)C(O)C1OC1OCC(OC2OCC(O)C(O)C2O)C(O)C1O` (stereo partly drawn) belongs 2.24% [at 9.23 µM].
Regarding `C=C[C@H]1[C@H](O[C@@H]2O[C@H](CO)[C@@H](O)[C@H](O)[C@H]2O)OC=C(C(=O)OC)[C@H]1C[C@@H]1c2cc(O)c(O)cc2CCN1C(C)=O`, the Potency result was “inactive”.
The same measure, in the same setting: for `N#C[C@@H]1C[C@H](F)CN1C(=O)CNC1[C@H]2CN(C(=O)c3ccc(F)cc3)C[C@@H]12` (stereo partly drawn) the value was “inactive”; for `CC(C)c1ccc(CO)cc1O[C@@H]1O[C@H](CO)[C@@H](O)[C@H](O)[C@H]1O`, “inactive”.
As to `COC(=O)[C@@H](O)[C@H]1[C@@]2(C)CC3(O)[C@@H](C(=O)[C@H]2O)[C@]24O[C@]25CC(=O)O[C@@H](c2ccoc2)[C@]5(C)CCC4[C@]13C` (stereo partly drawn), the Potency entry was “inactive”.
The same measure, in the same setting: for `CCOC(=O)C(CCc1ccccc1)NC(C)C(=O)N1C(=O)N(C)CC1C(=O)O` (stereo not drawn) the value was “inactive”.
On to `CC1(C)CC[C@]2(C(=O)O[C@@H]3O[C@H](CO)[C@@H](O)[C@H](O)[C@H]3O)CC[C@]3(C)C(=CCC4[C@@]5(C)CC[C@H](O[C@@H]6O[C@H](C(=O)O)[C@@H](O)[C@H](O)[C@H]6O)C(C)(C)C5CC[C@]43C)C2C1` (stereo partly drawn), for which the activity change, negative = cell killing is 4.17% [at 9.23 µM].
As for `O=C(O)/C=C/c1ccc(O)c(O[C@@H]2O[C@H](CO)[C@@H](O)[C@H](O)[C@H]2O)c1`, the Potency entry is “inactive”.
As for `CC(C)(O)c1ccc2c(c1)C(O)C[C@H]1[C@](C)(C(=O)O)CCC[C@]21C` (stereo partly drawn), the Potency result was “inactive”.
For `CC1=CC(=O)CC(C)(C)[C@@]1(O)CC[C@@H](C)O[C@@H]1O[C@H](CO)[C@@H](O)[C@H](O)[C@H]1O`, the Potency entry is “inactive”.
In the case of `COC(=O)C(C)C1CCC2(C)C(=O)C=CC(C)(O)C2C1O` (stereo not drawn), the Potency entry was “inactive”.
The same measure, in the same setting: to `CC(C)(O)/C=C/CC(C)(O)C1C(O)CC2(C)C3CCC4C(C)(C)C(=O)CCC4(C)C3CCC12C` (stereo not drawn) belongs “inactive”.
For the compound `CC1C(=O)CC2C3CCC(C(=O)O)C12CC3(C)CO` (stereo not drawn), the Potency entry was “inactive”.
The same measure, in the same setting: for `CC(C)=CCC/C(C)=C/Cc1ccc(O)c(C2OC(=O)c3cc(C(=O)O)cc(O)c32)c1O` (stereo not drawn) the value was “inactive”.
As to `C[C@@H]1O[C@@H](O[C@@H]2CO[C@@H](O[C@H]3CC[C@@]4(C)C(CC[C@]5(C)C4CC=C4[C@@H]6CC(C)(C)CC[C@]6(C(=O)O[C@@H]6O[C@H](CO)[C@@H](O)[C@H](O)[C@H]6O)CC[C@]45C)[C@]3(C)CO)[C@H](O)[C@H]2O[C@@H]2O[C@H](CO)[C@@H](O)[C@H](O)[C@H]2O)[C@H](O)[C@H](O)[C@H]1O` (stereo partly drawn), the activity change, negative = cell killing was -18.1% [at 9.23 µM].
As to `CC(=O)OC1C[C@]2(C)C(O)CC(C)=C[C@H](OC(=O)c3ccc(O)cc3)C2[C@]1(O)C(C)C` (stereo partly drawn), the Potency entry was “inactive”.
Still for that read-out and setting: to `C=CC1(C)C=C2C(=O)OC(=O)C3=C(CCCC3(C)C)C2(O)CC1` (stereo not drawn) belongs “inactive”; to `O=C(/C=C\c1ccc(O)cc1)N[C@@H](Cc1ccc(O)cc1)C(=O)O`, “inactive”.
For the compound `NC1(C(=O)NC(CCO)c2ccc(Cl)cc2)CCN(c2ncnc3[nH]ccc23)CC1` (stereo not drawn), the Potency was 1300 nM (active).
In the case of `CC(=O)OC1C(=O)C2(C)C(O)CC3OCC3(OC(C)=O)C2C(OC(=O)c2ccccc2)C2(O)CC(OC(=O)C(O)C(NC(=O)c3ccccc3)c3ccccc3)C(C)=C1C2(C)C` (stereo not drawn), the Potency was 6.5 nM (active).
For the compound `O=C1C=CC2OC(c3ccccc3)C(O)C2O1` (stereo not drawn), the Potency is 4590 nM (active).
Turning to `C[C@H]1CC(=O)Nc2cccc(-c3cnn(C(C)(C)C)c3)c2N1`, the Potency result is “inactive”.
As for `CC(C)O[C@@H]1O[C@H](CO)[C@@H](O)[C@H](O)[C@H]1O`, the Potency entry was “inactive”.
Regarding `CC1C(=O)OCC2=CCN3CCC(OC(=O)C(C)(O)C1(C)O)C23` (stereo not drawn), the Potency entry is “inactive”.
Same read-out and setting: to `Cc1cc(O)cc(O[C@@H]2O[C@H](CO)[C@@H](O)[C@H](O)[C@H]2O)c1` belongs “inactive”; to `C=C1C[C@@]23CCC4[C@@](C)(CCC[C@@]4(C)C(=O)OC)C2CC[C@@H]1C3` (stereo partly drawn), “inactive”.
Turning to `CC(C)(C)Nc1nc(Nc2ccc(C(N)=O)cc2)cc(N)c1C#N`, the Potency was 1450 nM (active).
`N#Cc1c(Oc2ccc(F)c(NC(=O)Cc3cccc(C(F)(F)F)c3)c2)ccc2nc(NC(=O)C3CC3)sc12`: the Potency was 1150 nM (active).
`CC(C)=CCC[C@](C)(O[C@@H]1O[C@H](CO)[C@@H](O)[C@H](O)[C@H]1O)[C@H]1CC[C@]2(C)[C@@H]1[C@H](O)CC1[C@@]3(C)CC[C@H](O)C(C)(C)C3[C@@H](O[C@@H]3O[C@H](CO)[C@@H](O)[C@H](O)[C@H]3O)C[C@]12C` (stereo partly drawn): the Potency result was “inactive”.
Consider `C[C@@H]1CC[C@]2(C(=O)O[C@@H]3O[C@H](CO)[C@@H](O)[C@H](O)[C@H]3O)CC[C@]3(C)C(=CCC4[C@@]5(C)C[C@@H](O)[C@H](O)[C@](C)(C(=O)O)C5CC[C@]43C)[C@@H]2[C@]1(C)O` (stereo partly drawn), for which the Potency entry is “inactive”.
In the case of `C[C@H](NC(=O)CCc1nc2ccccc2c(=O)[nH]1)c1ccccc1`, the Potency result was “inactive”.
Same read-out and setting: to `C=C1CC2C(C)(CCC(=O)O)C(C(C)(C)O)CCC2(C)C2C(=O)OC(C)(C(=O)OC)C(=O)C12C` (stereo not drawn) belongs “inactive”.
For `C=C1CCCC2(C)CC3(OC)OC(=O)C(C)=C3CC12` (stereo not drawn), the Potency entry was “inactive”.
Regarding `CC1CC(O)C2(OC1=O)OC1C(O)C3C4CCC5CC(OC6OC(CO)C(O)C(O)C6OC6OC(C)C(O)C(O)C6O)CCC5(C)C4CCC3(C)C1C2C` (stereo not drawn), the Potency entry is “inactive”.
